Results filed as inconclusive are left out. Active and inactive are the calls of the source. Unless noted, calls come from the whole dose curve.
Experiments:
[1] = qHTS for Inhibitors of the Functional Ribonucleoprotein Complex (vRNP) of Lassa (LASV) Arenavirus: LASV Primary Screen - GLuc reporter signal (AID 1347082; calls by dose curve; tested in HEK293 reporter line; note: nearly all actives have a fitted effect of over 60% in size)
[2] = qHTS for Inhibitors of the Functional Ribonucleoprotein Complex (vRNP) of Lassa (LASV) Arenavirus: Viability assay - alamar blue signal for LASV Primary Screen (AID 1347083; calls by dose curve; tested in HEK293 reporter line; note: nearly all actives have a fitted effect of over 80% in size)
[3] = qHTS for Inhibitors of the Functional Ribonucleoprotein Complex (vRNP) of Lymphocytic Choriomeningitis Arenaviruses (LCMV): Viability assay - alamar blue signal for LCMV Primary Screen (AID 1347085; calls by dose curve; tested in HEK293 reporter line; note: nearly all actives have a fitted effect of over 80% in size)
[4] = molecular target: Nucleoprotein (Lymphocytic choriomeningitis virus (strain Armstrong)) (UniProt P09992); assay: qHTS for Inhibitors of the Functional Ribonucleoprotein Complex (vRNP) of Lymphocytic Choriomeningitis Arenaviruses (LCMV): LCMV Primary Screen - GLuc reporter signal (AID 1347086); note: nearly all actives have a fitted effect of over 70% in size

Measured: Potency
Note: series mostly up to about 57 µM.

Nucleoprotein (Lymphocytic choriomeningitis virus (strain Armstrong)), sequence (P09992 whole entry, looked up): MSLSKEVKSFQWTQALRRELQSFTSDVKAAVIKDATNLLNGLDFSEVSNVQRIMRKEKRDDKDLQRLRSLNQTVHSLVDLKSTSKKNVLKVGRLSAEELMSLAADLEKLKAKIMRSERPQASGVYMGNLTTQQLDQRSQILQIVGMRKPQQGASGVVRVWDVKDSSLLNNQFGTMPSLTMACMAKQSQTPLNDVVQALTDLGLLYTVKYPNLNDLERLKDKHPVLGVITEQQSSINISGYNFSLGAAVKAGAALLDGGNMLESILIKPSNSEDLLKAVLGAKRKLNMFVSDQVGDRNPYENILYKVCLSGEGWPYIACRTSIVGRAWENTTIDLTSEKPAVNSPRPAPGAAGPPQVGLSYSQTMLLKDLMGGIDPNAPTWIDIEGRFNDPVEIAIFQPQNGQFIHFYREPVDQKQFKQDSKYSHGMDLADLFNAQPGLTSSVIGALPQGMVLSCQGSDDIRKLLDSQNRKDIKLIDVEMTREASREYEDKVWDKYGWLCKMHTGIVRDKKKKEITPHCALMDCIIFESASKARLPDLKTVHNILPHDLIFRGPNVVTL

Cc1cc(NS(=O)(=O)c2ccc(N)cc2)nc(C)n1
inactive: all assays above

Nc1nc(N)c(-c2ccccc2)s1
inactive: all assays above

Nc1ccn([C@@H]2O[C@H](CO)[C@@H](O)C2O)c(=O)n1 (some centres undefined)
inactive: all assays above

CCOc1ncc(F)c(=O)[nH]1
inactive: all assays above

Nc1ncnc(Nc2ccccc2)n1
inactive: all assays above

C/C(=C(\CCO)SS/C(CCO)=C(\C)N(C=O)Cc1cnc(C)nc1N)N(C=O)Cc1cnc(C)nc1N
inactive: all assays above

CC(=O)N(CC(O)CO)c1c(I)c(C(=O)NCC(O)CO)c(I)c(C(=O)NCC(O)CO)c1I (centres undefined)
inactive: all assays above

NC(=O)c1ccc([N+](=O)[O-])cc1Cl
inactive: all assays above

Nc1ncnc2nc[nH]c12
inactive: all assays above

CN1C(CSCC(F)(F)F)Nc2cc(Cl)c(S(N)(=O)=O)cc2S1(=O)=O (centres undefined)
inactive: all assays above

CC(C(=O)O)c1ccc2c(c1)[nH]c1ccc(Cl)cc12 (centres undefined)
inactive: all assays above
